# PI5P4Ka inh = inhibitors of human PI5P4K alpha; 330,000 compounds, 1.2% hits; max response, %; P48426; PI5P4Kalpha enzyme, ADP-Glo luminescence, 60 min; stronger effect = lower value; active means max response of -50% or lower; inconclusive means between -30% and -50%; inactive means -30% or higher; further: value at the top dose of about 77 µM
#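 Human PI5P4Kalpha with substrate in 0.038 M HEPES pH 7.4, 0.28 mM EGTA, 0.1% CHAPS, 5% DMSO; reaction started with 5 microM ATP (final), 60 min at room temperature. ADP formed read by ADP-Glo luminescence.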
# CtBP-E1A inh = blocks the CtBP interaction with E1A | AlphaScreen GST-E1A/His-CtBP binding, 1536-well; stronger effect = lower value | 340,000 compounds, 0.49% hits | activity change, % (concentration not given with the values)
#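 Protein mix (5X: 125 nM each GST-E1A, His-CtBP) was incubated with pinned compound 2 h at 37 deg C in dark, in 50 mM Tris pH 8.0 buffer with 300 mM NaCl. Glutathione donor and nickel acceptor beads followed; AlphaScreen signal read after 1 h.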
# Six1-Eya2 inh = Six1/Eya2 interaction inhibition. AID 651725. 360,000 compounds, 0.56% hits. activity change, % (test concentration not listed). Q15475+O00167. AlphaScreen GST-Six1/His-Eya2 binding, biochemical; stronger effect = lower value
# Target sequence (O00167 whole entry, looked up): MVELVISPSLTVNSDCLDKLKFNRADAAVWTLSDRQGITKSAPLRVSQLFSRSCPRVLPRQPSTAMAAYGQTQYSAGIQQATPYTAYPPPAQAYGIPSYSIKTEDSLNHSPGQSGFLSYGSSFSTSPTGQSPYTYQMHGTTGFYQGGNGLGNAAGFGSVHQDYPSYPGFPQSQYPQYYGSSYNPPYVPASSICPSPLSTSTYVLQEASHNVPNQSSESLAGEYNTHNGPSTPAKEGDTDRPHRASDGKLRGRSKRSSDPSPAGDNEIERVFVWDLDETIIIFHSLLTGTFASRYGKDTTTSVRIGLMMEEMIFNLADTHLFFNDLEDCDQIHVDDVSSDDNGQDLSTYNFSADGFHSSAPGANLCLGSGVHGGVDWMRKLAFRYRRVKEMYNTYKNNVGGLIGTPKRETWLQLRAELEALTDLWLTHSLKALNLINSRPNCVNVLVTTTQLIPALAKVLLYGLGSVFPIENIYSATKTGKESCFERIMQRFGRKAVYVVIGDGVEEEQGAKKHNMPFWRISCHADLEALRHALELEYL
# Target sequence (Q15475 whole entry, looked up): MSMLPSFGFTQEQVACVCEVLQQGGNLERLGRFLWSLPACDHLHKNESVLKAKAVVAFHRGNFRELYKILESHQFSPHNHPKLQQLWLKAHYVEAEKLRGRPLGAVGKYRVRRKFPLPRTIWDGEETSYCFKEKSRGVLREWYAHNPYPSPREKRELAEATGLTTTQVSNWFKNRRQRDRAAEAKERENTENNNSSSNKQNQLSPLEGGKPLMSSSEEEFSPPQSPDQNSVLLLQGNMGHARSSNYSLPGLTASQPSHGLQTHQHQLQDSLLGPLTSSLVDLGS
#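 AlphaScreen luminescence read after one hour at 37 °C in darkness. Pin-transferred compounds met GST-Six1 and His-Eya2 protein (5X stock 250 nM/500 nM) plus glutathione donor and Ni-chelate acceptor beads (5X, 50 ug/mL).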
# PI4K2A inh = PI4K2A (human) kinase inhibition. purified PI4K2A, ADP-Glo luminescence, 1 h; stronger effect = lower value. activity change, negative = inhibition, % at 76.9 µM. 420,000 compounds, 0.13% hits. AID 1346378; in the data active means activity change below about -50%; inconclusive means mostly about -30% to -49%;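 further: -100% = wells without enzyme as full effect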
#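 Compounds are screened against recombinant PI4K2A using PI as substrate and ATP, the latter dispensed at 300 microM. Reactions run one hour at ambient temperature before ADP-Glo detection; full inhibition defined by wells lacking enzyme.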
# pAkt inh = Akt phosphorylation inhibition | Neuro2A IGF-stimulated pAkt S473 HTRF, 20 min; stronger effect = lower value | activity change, % for hits at 50 µM | 360,000 compounds, 0.32% hits; in the data active means activity change below about -80%; inconclusive means mostly about -51% to -80%
#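 Single-point screen (50 µM final compound) in Neuro2A cells stimulated 20 min with 6 nM IGF at 37 deg C. After lysis, Ser473-phosphorylated Akt read by HTRF (ex 330 nm, em 615/665 nm) as the 665/615 ratio.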
# * hit, by the source's call; i = inactive; ? = inconclusive; . = no result given. Only some compounds are listed: those with a hit (about 1.8% of all), similar ones and a draw of the others. Unless noted, no stated cut-off is given here; in the data, active means activity change below about -65%; inconclusive means mostly about -30% to -63%; inactive means weaker than that. Unless noted, on the % scale 0 is the no-effect control and ±100 the full control effect.
SMILES,PI5P4Ka inh,CtBP-E1A inh,Six1-Eya2 inh,PI4K2A inh,pAkt inh
COc1ccc(-c2cc(C(=O)O)[nH]n2)cc1OC,-29,-14,-10,-73*,i
Cc1cccc(C(=O)NNC(=O)c2ccc(F)cc2)c1,-2,8,4,1,i
CCSc1nc(-c2ccco2)ccc1C#N,-73*,10,-1,-9,i
Cc1c(Cl)ccc2c1NC(=O)[C@]21[C@@H]2C(=O)N(Cc3ccccc3)C(=O)[C@@H]2[C@@H]2CCCN21,?,-8,7,-3,i
COc1ccc(CCC(=O)Nc2c(-c3ccc(N(C)C)cc3)[nH][nH]c2=O)cc1,-60*,?,2,-64*,i
Cc1cc([N+](=O)[O-])nn1CC(=O)N/N=C/c1ccccc1O,-1,?,-92*,-2,i
N#CC1=C(Nc2ccccc2Cl)SC2(CCCC2)NC1=O,-51*,4,2,-4,i
O=C(Nc1ccccn1)c1cc(-n2cnnc2)ccc1Cl,1,2,7,3,i
N/C(=N\OC(=O)c1ccccc1)c1ccccn1,?,3,-4,-67*,i
O=c1[nH][nH]c2c(N=Cc3ccccc3O)ccc(F)c12,-103*,-91*,?,-27,i
CCSC1=C(C#N)C2(CCCC2)C(C#N)=C(N)N1,-57*,-5,-5,1,i
C=CCOC(=O)c1cc(-c2ccc(/C=C3\C(=O)NC(=O)C(C#N)=C3C)o2)ccc1Cl,-27,-1,?,-16,i
COc1cccc(/C=N/Nc2nn3cnnc3c3ccccc23)c1,-3,-79*,-71*,-9,i
CCS(=O)(=O)C1=NSC2=NC(=O)/C(=C\c3ccc(OC(=O)c4ccco4)cc3)C(=N)N21,-87*,0,-10,-16,i
CC1=Nc2ccccc2/C1=C/c1sc(=N)n(-c2nccs2)c1O,-70*,?,?,4,i
O=C1C=CC(=O)c2c(O)c(N3CCN(CCOCCO)CC3)c(Br)c(O)c21,-55*,-26,-69*,-60*,i
CC(=O)Nc1ccccc1-c1nn[nH]n1,-12,0,0,-11,-101%*
C1CCC(n2nnnc2CN2CCN(C3CCCC3)CC2)CC1,-6,0,4,7,i
O=C(O)c1cccc(NC(=S)N/N=C/c2ccccc2OCc2ccc(Br)cc2)c1,-65*,-4,-2,-3,i
C=CCn1c(SCC(=O)c2ccc(O)c(O)c2)nnc1-c1ccc(C)cc1,-3,0,3,-2,i
CS(=O)(=O)Nc1ccccc1C(=O)NC1CC2CCC1C2 (stereo unspecified),.,1,4,2,i
COc1ccc(N=Nc2cc(C)ccc2O)cc1,20,?,?,-13,i
Cn1c(N/N=C/c2ccccc2)nc2sc3c(c2c1=O)CCC3,-20,?,-71*,-6,i
O=C(c1cc2n(n1)C(C(F)(F)F)CC(c1ccco1)N2)N1CCc2ccccc2C1 (stereo unspecified),0,-6,-11,-5,i
N#Cc1c(Nc2ccccc2)sc(C(=O)c2ccc(F)cc2)c1N,-2,.,-7,-2,i
SMILES,PI5P4Ka inh,CtBP-E1A inh,Six1-Eya2 inh,PI4K2A inh,pAkt inh
CCCOC(=O)c1cc(-c2ccc(/C=C3/C(=O)N(C)C(=O)C(C#N)=C3C)o2)ccc1Cl,-58*,-2,-4,-13,i
CCCC(=O)N(CCN1CCOCC1)c1nc2c(F)cc(F)cc2s1,3,-10,0,-5,i
CN1CCN(/N=C/c2ccc(-c3ccc([N+](=O)[O-])cc3Cl)o2)CC1,38,-22,-19,-8,i
N#Cc1c(-c2cccc(Cl)c2)[nH]c(=S)[nH]c1=O,-77*,-1,0,-2,i
CC(C)c1cc2c(c(O)c1O)[C@@]13CCCC(C)(C)C1CC2OC3=O (stereo partly specified),-75*,-4,-7,-1,i
CN(CCO)c1ccc(C=NNc2ccc([N+](=O)[O-])cc2S(=O)(=O)Nc2ccccc2C(=O)O)cc1,-55*,-13,-9,-1,i
O=C(Nc1ncc2c(n1)-c1ccccc1CC2)c1ccc(F)cc1,-2,-3,-2,3,-120%*
Cc1[nH]n(-c2ccccc2)c(=O)c1C(c1cc(Cl)ccc1O)c1c(C)[nH]n(-c2ccccc2)c1=O,.,.,.,-51*,.
CC(=O)N(Cc1cccnc1)c1nc2c(C)cc(C)cc2s1,.,.,.,-2,.
CCOC(=O)c1c(C)[nH]c(C(=O)N/N=C/c2cc([N+](=O)[O-])ccc2O)c1C,?,?,?,-1,i
O=c1c2ccccc2ncn1-c1ccc(Cl)cc1,5,-2,-19,3,i
COc1ccc(/C=C/C(=O)Nc2ccc(Cl)c(Cl)c2)cc1,.,.,.,0,.
O=C(N/N=C/c1ccc(F)cc1)c1cc(-c2ccco2)nc2ccccc12,-111*,-4,?,?,i
COc1ccc(C2CC(=O)N3CN(c4ccccc4F)CSC3=C2C#N)cc1OC (stereo unspecified),-84*,1,-4,-3,i
Cc1ccc2c(c1)nnn2C1CCN(CC(=O)NCCc2ccccc2)CC1,.,10,3,-1,i
CCC(C)n1c(NC(=O)c2ccccc2)c(C#N)c2nc3ccccc3nc21 (stereo unspecified),-8,-16,59,-56*,i
NC(=O)[C@H]1CC2(CC(c3cccc(NC(=O)CC(c4ccccc4)c4ccccc4)c3)=NO2)CN1C(=O)C(c1ccccc1)c1ccccc1 (stereo partly specified),-5,-4,-6,0,i
COc1ccccc1-n1cnnc1SCC(=O)N1CCN(S(=O)(=O)c2ccccc2)CC1,-1,5,-1,-3,i
COc1ccc(C(=O)NC(c2ccc(Cl)cc2)c2cc(Cl)c3cccnc3c2O)cc1 (stereo unspecified),.,.,.,1,.
CCCSc1nnc(NC(=O)CSc2nc3[nH]c(=O)cc(O)c3s2)s1,-72*,0,-1,0,i
COC(=O)c1cc(NC(=O)CSc2nnc(N)s2)ccc1Cl,6,9,3,0,i
Cc1ccc(/C=C/C(=O)O)cc1S(=O)(=O)N1CCc2ccccc21,-76*,3,4,3,i
CCC1CCCCN1c1cc(C)nc2cc(-c3cccc(C)c3)nn12 (stereo unspecified),38,1,5,-8,i
O=c1c2ccccc2sn1-c1ccc(F)cc1,-89*,-2,-2,-14,i
O=c1cc(/N=C/c2coc3c(ccc4ccccc43)c2=O)[nH]c(=S)[nH]1,-75*,.,26,-8,i
CCOc1ccc(CCNC(=O)CCn2cccc2)cc1OCC,-4,-2,-6,1,i

# Compound activity (PubChem)
